Results taken from ChEMBL document CHEMBL3988442, “University of Dundee, Small-Polar-MMV Screening Library” (2021).
For some of these results: Entries with a potency or affinity are not part of this list.

What was measured:
Design in all cases: scale not given: direction of the effect not stated beside the values
[1] = target: Protein translocase subunit SecA (Escherichia coli (strain K12)) (UniProt P10408); assay: Assay to Identify E. coli SecA ATPase Inhibitors; assay type: functional; conditions: 30 µM
Protein translocase subunit SecA (Escherichia coli (strain K12)), sequence (P10408 whole entry): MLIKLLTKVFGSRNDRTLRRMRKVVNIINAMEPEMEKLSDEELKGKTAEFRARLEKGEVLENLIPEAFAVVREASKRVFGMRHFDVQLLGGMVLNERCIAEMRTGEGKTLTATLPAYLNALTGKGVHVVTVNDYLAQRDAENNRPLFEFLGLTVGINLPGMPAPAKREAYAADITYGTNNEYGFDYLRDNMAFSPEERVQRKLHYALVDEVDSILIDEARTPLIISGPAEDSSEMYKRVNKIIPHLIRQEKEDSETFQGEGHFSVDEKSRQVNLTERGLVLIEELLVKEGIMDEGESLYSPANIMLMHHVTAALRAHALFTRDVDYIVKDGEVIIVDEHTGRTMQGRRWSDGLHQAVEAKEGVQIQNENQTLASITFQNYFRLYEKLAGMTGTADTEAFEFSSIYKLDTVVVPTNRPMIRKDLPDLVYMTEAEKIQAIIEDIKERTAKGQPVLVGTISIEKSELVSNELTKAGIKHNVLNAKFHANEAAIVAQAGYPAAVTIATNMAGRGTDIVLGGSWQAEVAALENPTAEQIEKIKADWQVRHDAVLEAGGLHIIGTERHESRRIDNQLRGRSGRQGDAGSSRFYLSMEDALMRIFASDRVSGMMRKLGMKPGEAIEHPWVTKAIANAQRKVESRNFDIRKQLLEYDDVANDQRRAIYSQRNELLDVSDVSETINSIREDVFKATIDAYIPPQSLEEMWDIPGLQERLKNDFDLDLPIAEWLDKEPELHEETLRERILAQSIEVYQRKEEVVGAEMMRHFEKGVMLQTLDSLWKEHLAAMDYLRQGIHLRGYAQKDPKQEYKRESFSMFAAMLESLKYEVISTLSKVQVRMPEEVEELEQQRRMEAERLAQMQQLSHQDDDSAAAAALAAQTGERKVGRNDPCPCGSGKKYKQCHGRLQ

[2] = target: T1, Ubiquitin-activating enzyme e1, putative (Leishmania donovani (strain BPK282A1)) (UniProt E9BSI1); assay: Leishmania donovani Ubiquitin Activating Enzyme (LdE1); assay type: functional; conditions: 30 µM
T1 sequence (whole entry): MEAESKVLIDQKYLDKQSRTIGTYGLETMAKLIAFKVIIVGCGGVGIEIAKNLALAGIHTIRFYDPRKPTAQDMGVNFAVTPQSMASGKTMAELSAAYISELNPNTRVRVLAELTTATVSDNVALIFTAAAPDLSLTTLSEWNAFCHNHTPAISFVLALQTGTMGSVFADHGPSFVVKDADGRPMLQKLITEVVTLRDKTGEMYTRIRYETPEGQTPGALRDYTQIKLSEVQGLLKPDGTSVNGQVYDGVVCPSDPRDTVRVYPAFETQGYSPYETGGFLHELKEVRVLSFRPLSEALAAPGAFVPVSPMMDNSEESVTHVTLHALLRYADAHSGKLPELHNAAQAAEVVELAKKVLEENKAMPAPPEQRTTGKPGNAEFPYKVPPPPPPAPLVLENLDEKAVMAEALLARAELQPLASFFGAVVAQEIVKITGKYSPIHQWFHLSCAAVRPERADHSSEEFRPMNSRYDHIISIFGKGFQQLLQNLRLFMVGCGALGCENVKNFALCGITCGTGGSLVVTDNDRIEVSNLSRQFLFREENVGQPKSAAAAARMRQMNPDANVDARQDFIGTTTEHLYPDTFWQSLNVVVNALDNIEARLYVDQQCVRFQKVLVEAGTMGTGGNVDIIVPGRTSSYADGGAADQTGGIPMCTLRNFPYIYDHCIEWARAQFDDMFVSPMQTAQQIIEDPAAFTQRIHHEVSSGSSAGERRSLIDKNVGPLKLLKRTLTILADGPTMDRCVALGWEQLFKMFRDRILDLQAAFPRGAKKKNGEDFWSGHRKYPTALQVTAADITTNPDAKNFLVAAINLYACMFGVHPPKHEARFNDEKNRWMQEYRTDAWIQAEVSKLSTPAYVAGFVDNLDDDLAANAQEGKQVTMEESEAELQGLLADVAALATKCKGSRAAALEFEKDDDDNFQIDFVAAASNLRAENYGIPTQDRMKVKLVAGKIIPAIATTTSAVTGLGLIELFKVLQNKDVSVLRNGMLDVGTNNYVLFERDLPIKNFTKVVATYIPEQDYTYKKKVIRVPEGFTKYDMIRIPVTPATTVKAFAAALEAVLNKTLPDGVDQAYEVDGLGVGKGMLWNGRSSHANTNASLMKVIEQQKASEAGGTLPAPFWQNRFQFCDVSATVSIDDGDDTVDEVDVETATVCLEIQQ

[3] = target: AMP-activated protein kinase, AMPK (Homo sapiens) (UniProt P54646+O43741+P54619+Q9UGJ0+Q9Y478+Q13131+Q9UGI9); assay: AMP-dependent Kinase enzyme assay. An in vitro enzyme assay that detects ADP turnover that is directly proportional to AMPK activity. This uses naive AMPK that is activated during the assay with MK-8722; assay type: functional; conditions: 30 µM
[4] = target: Sialic acid-binding Ig-like lectin 9 (Homo sapiens) (UniProt Q9Y336); assay: Hs-Siglec9 ALPHAscreen SOP 20170721; conditions: 10 µM
Sialic acid-binding Ig-like lectin 9 (Homo sapiens), sequence (Q9Y336 whole entry): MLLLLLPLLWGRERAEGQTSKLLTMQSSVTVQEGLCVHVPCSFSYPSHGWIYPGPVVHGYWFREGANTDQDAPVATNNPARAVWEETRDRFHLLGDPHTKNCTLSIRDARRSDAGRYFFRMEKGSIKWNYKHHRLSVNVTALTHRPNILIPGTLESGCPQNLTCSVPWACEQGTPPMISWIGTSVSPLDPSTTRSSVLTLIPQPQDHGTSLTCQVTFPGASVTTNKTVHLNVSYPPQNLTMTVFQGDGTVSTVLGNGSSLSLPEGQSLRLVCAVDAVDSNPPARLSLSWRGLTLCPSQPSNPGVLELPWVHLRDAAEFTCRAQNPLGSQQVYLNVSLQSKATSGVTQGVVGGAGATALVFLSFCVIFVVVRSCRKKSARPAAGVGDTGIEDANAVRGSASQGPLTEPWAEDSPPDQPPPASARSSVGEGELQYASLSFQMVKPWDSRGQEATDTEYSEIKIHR

[5] = test system: Trypanosoma cruzi; assay: Trypanosoma cruzi phosphomannomutase and mannose-1-phosphate guanylyltransferase assay; assay type: functional; conditions: 10 µM
[6] = target: T2, Arginase-2, mitochondrial (Homo sapiens) (UniProt P78540); assay: in vitro enzyme assay to detect the production of urea directly proportional to the activity of Arginase II; assay type: functional; conditions: 33.3 µM; further: in the data most compounds retested in dose-response had high values
T2 sequence (whole entry): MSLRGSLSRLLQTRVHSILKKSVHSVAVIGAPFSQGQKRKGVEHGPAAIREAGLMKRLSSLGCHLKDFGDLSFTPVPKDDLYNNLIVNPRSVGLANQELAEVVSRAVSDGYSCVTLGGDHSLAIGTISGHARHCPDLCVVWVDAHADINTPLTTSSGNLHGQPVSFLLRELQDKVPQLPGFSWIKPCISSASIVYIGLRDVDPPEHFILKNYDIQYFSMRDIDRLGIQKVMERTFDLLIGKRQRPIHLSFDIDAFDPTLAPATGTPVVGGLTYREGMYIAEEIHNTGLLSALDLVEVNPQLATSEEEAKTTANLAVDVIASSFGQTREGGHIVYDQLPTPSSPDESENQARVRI

[7] = target: T3, Proteasome subunit beta (Trypanosoma cruzi) (UniProt O96673); assay: Trypanosoma cruzi proteasome chymotrypsin-like activity (TcProtChymo) assay.; further: in the data most compounds retested in dose-response had high values; assay type: functional; conditions: 9.37 µM
T3 sequence (whole entry): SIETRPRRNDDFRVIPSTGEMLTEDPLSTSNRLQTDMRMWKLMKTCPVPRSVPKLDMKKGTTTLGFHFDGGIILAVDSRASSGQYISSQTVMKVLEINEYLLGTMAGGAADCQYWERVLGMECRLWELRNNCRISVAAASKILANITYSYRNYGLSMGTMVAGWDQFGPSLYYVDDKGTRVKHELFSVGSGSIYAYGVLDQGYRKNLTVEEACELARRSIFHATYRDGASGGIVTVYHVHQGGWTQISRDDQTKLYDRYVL

[8] = species on record: Homo sapiens; assay: To identify inhibition of the IFN signalling (Jak-Stat) pathway via expression of an eGFP reporter gene under the control of an IFN-stimulated response element (ISRE) containing MxA promoter.; assay type: functional; conditions: 30 µM
[9] = target: T4, Tyrosyl-tRNA synthetase, putative (Trypanosoma cruzi (strain CL Brener)) (UniProt Q4DSP6); assay: Trypanosoma cruzi tyrosyl tRNA synthetase (TcYRS) _High Tyrosine SOP; assay type: functional; conditions: 30 µM; further: in the data most compounds retested in dose-response had high values
T4 sequence (whole entry): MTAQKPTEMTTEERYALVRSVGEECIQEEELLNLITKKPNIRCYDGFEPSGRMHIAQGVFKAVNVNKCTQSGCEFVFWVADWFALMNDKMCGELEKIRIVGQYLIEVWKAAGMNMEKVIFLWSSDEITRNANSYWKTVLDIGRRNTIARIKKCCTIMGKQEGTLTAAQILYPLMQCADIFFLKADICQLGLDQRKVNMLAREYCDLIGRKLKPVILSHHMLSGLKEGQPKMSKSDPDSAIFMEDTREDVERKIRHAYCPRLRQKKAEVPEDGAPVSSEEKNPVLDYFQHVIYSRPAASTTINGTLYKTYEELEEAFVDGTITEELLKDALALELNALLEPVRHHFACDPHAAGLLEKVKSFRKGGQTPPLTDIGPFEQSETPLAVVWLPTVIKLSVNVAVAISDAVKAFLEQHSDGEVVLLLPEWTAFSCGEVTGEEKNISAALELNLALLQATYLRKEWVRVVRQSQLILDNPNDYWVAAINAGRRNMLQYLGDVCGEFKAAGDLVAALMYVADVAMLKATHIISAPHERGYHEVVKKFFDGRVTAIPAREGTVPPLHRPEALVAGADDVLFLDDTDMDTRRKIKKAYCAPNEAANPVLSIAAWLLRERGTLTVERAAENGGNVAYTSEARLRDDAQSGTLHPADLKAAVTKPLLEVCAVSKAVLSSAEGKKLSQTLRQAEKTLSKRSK

[10] = target: T4, Tyrosyl-tRNA synthetase, putative (Trypanosoma cruzi (strain CL Brener)); assay: Trypanosoma cruzi tyrosyl tRNA synthetase (TcYRS) SOP; assay type: functional; conditions: 30 µM
[11] = target: Chromo domain-containing protein 1 (Saccharomyces cerevisiae (strain ATCC 204508 / S288c) (Baker's yeast)) (UniProt P32657); assay: ScCHD-1 Enzyme Inhibition Assay; assay type: functional; conditions: 30 µM; further: in the data most compounds retested in dose-response had high values
Chromo domain-containing protein 1 (Saccharomyces cerevisiae (strain ATCC 204508 / S288c) (Baker's yeast)), sequence (P32657 whole entry, the tested form may be a part): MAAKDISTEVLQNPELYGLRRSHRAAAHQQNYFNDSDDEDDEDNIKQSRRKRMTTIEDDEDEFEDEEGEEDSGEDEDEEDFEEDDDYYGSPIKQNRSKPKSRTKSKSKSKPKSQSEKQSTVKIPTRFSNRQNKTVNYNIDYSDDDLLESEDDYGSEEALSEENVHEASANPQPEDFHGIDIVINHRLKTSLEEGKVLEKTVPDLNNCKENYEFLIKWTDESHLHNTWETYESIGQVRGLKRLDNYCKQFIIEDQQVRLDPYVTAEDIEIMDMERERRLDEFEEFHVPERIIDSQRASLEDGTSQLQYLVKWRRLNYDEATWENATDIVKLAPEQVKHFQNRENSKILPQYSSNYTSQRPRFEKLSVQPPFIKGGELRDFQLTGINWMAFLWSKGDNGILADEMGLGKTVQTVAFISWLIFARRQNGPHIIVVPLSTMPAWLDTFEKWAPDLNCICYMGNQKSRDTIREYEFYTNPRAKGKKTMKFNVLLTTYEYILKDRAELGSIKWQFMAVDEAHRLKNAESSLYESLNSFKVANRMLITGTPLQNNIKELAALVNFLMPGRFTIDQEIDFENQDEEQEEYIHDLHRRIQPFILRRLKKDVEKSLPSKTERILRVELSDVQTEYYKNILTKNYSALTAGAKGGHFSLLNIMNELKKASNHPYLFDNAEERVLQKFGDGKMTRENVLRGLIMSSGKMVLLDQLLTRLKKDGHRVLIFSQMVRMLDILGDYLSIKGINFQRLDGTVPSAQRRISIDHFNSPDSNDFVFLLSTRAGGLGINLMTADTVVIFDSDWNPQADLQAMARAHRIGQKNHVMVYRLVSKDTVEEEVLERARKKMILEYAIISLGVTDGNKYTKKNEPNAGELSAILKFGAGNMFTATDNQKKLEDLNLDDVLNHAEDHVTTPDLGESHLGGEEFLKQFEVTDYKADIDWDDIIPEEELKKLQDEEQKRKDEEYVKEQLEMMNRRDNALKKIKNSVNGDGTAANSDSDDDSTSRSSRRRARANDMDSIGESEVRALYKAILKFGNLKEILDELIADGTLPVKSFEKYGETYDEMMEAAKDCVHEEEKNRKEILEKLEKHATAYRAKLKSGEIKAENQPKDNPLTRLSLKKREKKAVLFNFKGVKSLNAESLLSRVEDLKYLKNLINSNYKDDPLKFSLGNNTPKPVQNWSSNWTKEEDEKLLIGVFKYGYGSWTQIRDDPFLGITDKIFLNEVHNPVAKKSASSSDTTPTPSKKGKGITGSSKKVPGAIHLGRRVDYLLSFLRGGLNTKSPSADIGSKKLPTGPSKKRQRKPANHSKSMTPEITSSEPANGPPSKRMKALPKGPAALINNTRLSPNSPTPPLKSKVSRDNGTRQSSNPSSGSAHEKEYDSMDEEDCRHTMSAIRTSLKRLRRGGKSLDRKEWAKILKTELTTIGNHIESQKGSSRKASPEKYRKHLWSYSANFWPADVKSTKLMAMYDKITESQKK

| Structure (SMILES) | Percent Effect [1] [%] | Percent Effect [2] [%] | Percent Effect [3] [%] | Percent Effect [4] [%] | Percent Effect [5] [%] | Percent Effect [6] [%] | Percent Effect [7] [%] | Percent Effect [8] [%] | Percent Effect [9] [%] | Percent Effect [10] [%] | Percent Effect [11] [%] |
| --- | --- | --- | --- | --- | --- | --- | --- | --- | --- | --- | --- |
| Cc1nn(C)cc1CN1CCC(C2Nc3ccccc3S(=O)(=O)N2)CC1 (stereo not given) | -3.36 | 6.76 | 11.9 | 2.59 | -1.78 | 0.232 | 7.49 | -1.1 | 6.45 | 14.3 | -9.41 |
| Cn1nc(CNC(=O)NCc2ccc(Cl)cc2)c2c1CCOC2 | -4.99 | 5.2 | 6.43 | 7.81 | 3.45 | -7.1 | -3.83 | 20.2 | 0 | -3.85 | -5.33 |
| N#CCCN(C(=O)CN1CCCC1Cc1ccccc1)c1ccccc1 (stereo not given) | -5.2 | 2.7 | -1.32 | 26.1 | 4.1 | 10.8 | 5.33 | 0.149 | 11.9 | 13.4 | -6.86 |
| CCn1ccnc1-c1nc2cc(S(=O)(=O)N3CCCC3)ccc2n1C | -6.04 | 0 | 3.54 | 25.2 | 4.31 | 6.36 | 4.97 | 2.47 | 3.23 | 10 | 100 |
| c1ccc(OCC2CC3(CCN(Cc4ccncc4)CC3)CO2)nc1 (stereo not given) | -3.46 | 9.33 | 6.58 | 5.09 | -4.13 | -4.4 | 12.2 | -5.36 | 2.12 | 7.69 | -5.62 |
| COc1cccc(C(=O)N2CCCC(C(=O)CCc3ccccc3)C2)c1 (stereo not given) | -1.46 | 11 | 17.6 | 10.9 | 1.96 | 4.54 | 20.1 | 23.4 | 1.07 | 7.5 | -8.9 |
| CC(C)n1c(C2CCCN(CCS(C)(=O)=O)C2)nc2ccccc21 (stereo not given) | -2.02 | 8.11 | 1.95 | -0.0156 | 0.586 | 13.8 | 7.69 | -5.65 | 5.94 | 8.54 | -2.93 |
| CN(C)c1cc(CNC(=O)c2ccc(=O)[nH]n2)ccn1 | -2.65 | 18.2 | -1.88 | -14.6 | 3.82 | -2.32 | 17.9 | 4.06 | 9.52 | 30.6 | -19.7 |
| CN(C)C(=O)CN1CCCCC1c1nc(N)ncc1-c1ccccc1 (stereo not given) | -1.46 | 2.67 | 10.4 | 1.52 | -2.95 | 2.1 | 2.56 | -0.722 | 4.25 | 6.41 | -5.48 |
| COc1cccc(COCC(=O)N2CCCC(c3nncn3C)C2)c1 (stereo not given) | -4.98 | 13.5 | -6.54 | 18.4 | 3.11 | -6.81 | 0.721 | 13.5 | 4.43 | 16.1 | -11.8 |
| Cc1nc(N2CC[C@@H](NC(=O)c3cnccn3)[C@H](O)C2)c2ccsc2n1 | 0.273 | 8.11 | -4.4 | 15.3 | 2.7 | 3.33 | 2.41 | 46.9 | 5.82 | 19.5 | -3.51 |
| CS(=O)(=O)N1CCCC12CCCN(S(=O)(=O)c1ccc(F)cc1)C2 (stereo not given) | -3.85 | 5.41 | -33.3 | -0.0111 | -5.18 | 1.24 | 10.7 | -4.37 | 6.45 | 6.17 | -9.7 |
| O=C(NCCCn1nc2ccccn2c1=O)NC1CCC(O)CC1 (stereo not given) | -2.16 | 2.74 | 9.76 | 3.96 | -8.62 | 0.455 | 22.5 | 9.28 | 0 | 2.5 | -4.68 |
| CS(=O)(=O)NC[C@H]1OC[C@@H]2CCN(Cc3ccc(F)cc3)C[C@@H]21 | 0.854 | 13.3 | 2.13 | -0.611 | -1.74 | -27.8 | 7.35 | 13.4 | 3.12 | 15 | -6.75 |
| COc1cc2cc(C(=O)O)n(C)c2cc1OC | -4.26 | -4 | 7.45 | 10.6 | -0.982 | -10 | 9.61 | -15.2 | 4.23 | 0 | -6.18 |
| Cn1nc(C2CCCN(C(=O)Cc3ccsc3)C2)c2nccnc21 (stereo not given) | -5.11 | 9.46 | 7.86 | 10.4 | -5.14 | -1.16 | 8.89 | 23.9 | -1.07 | 6.49 | -13.9 |
| Cc1nc(CSCCC(=O)NCc2cccnc2N(C)C)cs1 | -0.871 | 20.2 | -1.17 | -7.06 | 5.38 | 4.56 | 7.45 | 5.3 | 6.4 | 24.1 | -7.54 |
| Cc1oncc1C(=O)N1CCC2(C1)CN(c1cccnc1)C(=O)CN2C (stereo not given) | -3.58 | 10.7 | -0.768 | -0.716 | 4.05 | -53.6 | 4.27 | -6.85 | 2.08 | 5 | -5.61 |
| CCCSCC(=O)Nc1ncn(CC(=O)NCc2ccccc2)n1 | -2.05 | 8 | -1.58 | 7.45 | 3.6 | 13.5 | 12.9 | 4.31 | 6.01 | 16.1 | -6.22 |
| O=C(NCCNc1ccc(C(F)(F)F)cn1)c1cncc(Br)c1 | 1.84 | 15.6 | 50.8 | -7 | -4.8 | 3.58 | 12.5 | 27.5 | 13.3 | 30.6 | -20.7 |
